Experimental data from PubChem BioAssay AID463173 (ICCB-Longwood Screening Facility, Harvard Medical School, 2010).
Out of some 52,000 compounds screened, about 1,700 (3.3%) were called active. For the sample, actives were picked, then their nearest neighbours and some compounds at random. Values without a mark were called inactive. No stated cut-off is given here; in the data, active means survival mostly below about 52% (no sharp cut-off); inactive means mostly above about 56%.

test system: Wild type; test: S. aureus survival, RN4220 and DeltatarO strains – OD600, teichoic acid synthesis inhibitors, primary screen (AID 463173); settings: S. aureus RN4220 wild type/DeltatarO growth, OD600, 18 h, hits give low values, screened at 18.75 µg/mL (by protocol)

SMILES | survival
CNC(=O)N(O)C1N(c2ccccc2)C(=S)SC1(C)C (centres undefined) | 109%
Cc1oc(-c2ccc(C(=O)Nc3cccc(C(F)(F)F)c3)cc2)nc1CSc1ccccc1 | 57%
CCS(=O)(=O)c1nnnn1-c1ccccc1 | 1% (active)
O=C(NCCCN1CCN(c2ccc(F)cc2)CC1)Nc1ccc(Cl)cc1 | 64%
COc1cc(NS(=O)(=O)c2ccc3[nH]c4c(c3c2)CCCC4)cc(OC)c1OC | 129%
CCc1cccc2c(-c3ccccc3)nc(SCC(=O)Nc3ccc(OC)cc3)nc12 | 98%
CCc1ccc(Cn2c(CNS(=O)(=O)c3ccc(F)c(Cl)c3)nc3cccnc32)cc1 | -3% (active)
O=C(Nc1ccc2[nH]c(=O)c(=O)[nH]c2c1)c1cccc(F)c1 | 140%
Nc1ccc(-c2nc3c(Cl)cccc3[nH]2)cc1 | 125%
CCCCc1nc2c(nnn2Cc2ccccc2)c(=O)[nH]1 | 104%
COc1cc(OC)cc(-c2nc(-c3ccc4c(c3)[nH]c(=O)n4C)no2)c1 | 73%
COc1ccc(Cn2c(CO)cnc2SCC(=O)NCc2ccco2)cc1 | -6% (active)
CCOc1cc(C2c3c(-c4ccc(Br)cc4)n[nH]c3C(=O)N2c2ccc(Cl)cc2)ccc1O (centres undefined) | 42%
CCc1ccc(C(=O)CC2(O)C(=O)N(C(C)C)c3ccccc32)cc1 (centres undefined) | 111%
CCOC(=O)C1CCCN(c2c(C(=O)c3ccccc3)cnc3ccc(F)cc23)C1 (centres undefined) | 22%
CCn1c(CNC(=O)c2ccc(OC)cc2)nnc1SCC(=O)Nc1ccc(C)cc1 | 125%
COc1ccccc1NC(=O)c1sc2nc(C)c(C(=O)Nc3ccc(C)cc3C)c(-c3ccco3)c2c1N | 73%
Cc1ccc(C(c2sc3nc(-c4ccco4)nn3c2O)N2CCOCC2)cc1 (centres undefined) | 77%
CCCN1C(=O)c2[nH]nc(-c3ccccc3O)c2C1c1cccc(OCc2ccccc2)c1 (centres undefined) | 42%
CCCn1c(=O)sc2cc(NC(=O)c3ccccc3Cl)ccc21 | 71%
COc1ccc(Nc2nc(-c3ccccc3)c3cc(Br)ccc3n2)cc1 | 37%
COc1ccc(CCNC(=O)CCSCc2ccccc2Cl)cc1OC | 88%
CCOC(=O)c1oc2c(c1C)-c1nn(Cc3ccc(Cl)cc3)cc1CC2 | 2% (active)
COc1ccc(OCCn2c(NC(=O)c3ccc(OC)cc3)nc3ccccc32)cc1 | -13% (active)

SMILES | survival
Cc1nc(SCc2ccccc2Cl)c(C#N)c(C)c1C | -2% (active)
O=C(Nc1ccccc1C(=O)NCc1ccccc1)c1ccco1 | 112%
Cc1ccc(S(=O)(=O)Nc2cccc(-c3ccc(N4CCC(C)CC4)nn3)c2)s1 | -3% (active)
CC(C)(C)C1CCc2c(sc(NC(=O)CCC(=O)O)c2C(=O)Nc2ccccc2C(F)(F)F)C1 (centres undefined) | 1% (active)
COc1ccc(NC(=O)CC2C(=O)N(c3ccc(C)cc3)C(=O)N2C2CCCCC2)cc1 (centres undefined) | 74%
CCCCOc1ccc(Cn2c(=O)oc3ccc(C)cc32)cc1OC | 49%
Cc1ccccc1C(=O)Nc1sc2c(c1C(=O)N1CCCCC1)CCC(C(C)(C)C)C2 (centres undefined) | 1% (active)
O=C(O)CC(C(=O)O)c1cn(Cc2ccccc2)c2ccccc12 (centres undefined) | 105%
CC(C)c1ccc(Nc2c(-c3ccccc3O)nc3cnccn23)cc1 | 61%
CCC(Sc1nncn2c1cc1occc12)C(=O)Nc1ccc(C)c(Cl)c1 (centres undefined) | 44%
Cc1cc(C)cc(NC(c2nnc(-c3cccc(F)c3)o2)c2ccc(F)cc2Cl)c1 (centres undefined) | 37%
CCOc1ccc(C(=O)NCC(c2ccco2)S(=O)(=O)c2ccc(C)cc2)cc1 (centres undefined) | 85%
O=C(Cn1cnc2nc3c(cc2c1=O)CCCC3)N1CCN(c2ccccc2)CC1 | 69%
COc1ccc(-c2nc(CSCC(=O)N3CCN(c4ccccc4)CC3)c(C)o2)cc1 | 53%
CCCCOC(=O)c1cccc(NC(=O)/C=C/c2ccccc2Cl)c1 | 7% (active)
Cc1ccc(C(=O)Nc2ccc3c(c2)N(C)C(=O)c2ccccc2S3)cc1F | 72%
COc1ccc(-c2cc(C(F)(F)F)nc(SCC(=O)NCc3ccc(F)cc3)n2)cc1 | 90%
COC(=O)c1cc2oc(C)cc2n1Cc1cc(C)ccc1C | -2% (active)
CCCCN1C(=O)CN(C2CCCCCC2)C(=O)C1c1ccc(OCCC)c(OC)c1 (centres undefined) | 87%
CCn1c(C(=O)NCc2ccc(OC)cc2)cc2sc(Cl)cc21 | 37%
COc1cc(C(=O)N2CC(=O)Nc3ccc(C)cc3C2c2ccc(F)cc2)cc(OC)c1OC (centres undefined) | 147%
Cc1ccc(NC(=O)CN2CCCN(Cc3cc(C)ccc3C)S2(=O)=O)c(Cl)c1 | 55%
Cc1ccc(NC(=O)NC(C)c2c(-n3cccc3)sc(C)c2C)cc1F (centres undefined) | 74%
Cc1ccc2cccc(NC(=O)c3ccc(-c4cccc(Cl)c4)o3)c2n1 | 66%

SMILES | survival
CCc1ccc(OCC(=O)Nc2ccc3c(c2)c2ccccc2n3CC)cc1 | 69%
O=C(Cn1c(=O)oc2ccccc21)NCc1cccc(Cl)c1 | 78%
COc1ccc(-c2nc3ccccc3n2Cc2ccccc2)cc1 | 0% (active)
Cc1ccc2nc(CSc3nnc(NC(=O)CC(C)C)s3)cc(=O)n2c1 | 60%
O=C(CSc1nc2c([nH]c3ccccc32)c(=O)n1-c1ccccc1)N1CCOCC1 | 75%
CCS(=O)(=O)c1nc(S(=O)(=O)c2ccc(C)cc2)c(NC(C)c2ccccc2)s1 (centres undefined) | 136%
CCOc1ccccc1NC(=O)c1cnn2c(C(F)F)cc(-c3ccccc3)nc12 | 52%
Cc1cccc(N2CCN(C(=O)c3cccn4c(=O)c5cc(Cl)ccc5nc34)CC2C)c1 (centres undefined) | 65%
Cc1ccc(-n2c(=O)c3cccnc3n2CC(=O)Nc2ccc(Br)cc2)cc1C | 57%
Cc1ccc(NS(=O)(=O)c2cn(C)c(C)n2)c(Br)c1 | 88%
COc1ccc(-c2noc(CN(C(=O)c3ccccc3Cl)C(C)C)n2)cc1 | 97%
Cc1ccc2oc(=O)c3cc(C(=O)Nc4ccc(F)cc4F)sc3c2c1 | 80%
Cc1nc(-c2ccccc2)sc1CCNC(=O)C(=O)Nc1ccc(F)c(Cl)c1 | 1% (active)
O=C(CSc1nnc(Cn2nnc3ccccc32)o1)N(Cc1ccc(Cl)cc1)c1ccccc1 | 141%
Cc1ccc(NC(=O)C(CC(C)C)N2Cc3ccccc3C2=O)cc1F (centres undefined) | -6% (active)
COc1ccccc1-c1cc2nc(C)c(CCC(=O)NCc3cccc(Cl)c3)c(C)n2n1 | 112%
CCn1c(CN2CCCCC2)nc2cc(NC(=O)COc3ccccc3C(C)(C)C)ccc21 | 122%
COC(=O)c1ccc(-n2nnc(-c3nsc(NC(=O)c4ccc(Cl)cc4)n3)c2C)cc1 | 79%
Cc1[nH]c2ccc(Cl)cc2c(=O)c1CN1CCN(C)CC1 | 109%
O=c1c(S(=O)(=O)c2ccc(Cl)cc2)cn(Cc2ccc(F)cc2)c2ccc(F)cc12 | 130%
CCCCN1CC(c2nc3ccccc3n2CCCCOc2ccc(C)c(C)c2)CC1=O (centres undefined) | 24%
Cc1ccc(NC(=O)C(=O)NCC(c2ccc3c(c2)OCO3)N2CCN(c3ccccc3)CC2)cc1 (centres undefined) | 75%
Cc1cccc(Cn2c(SCc3ccc(C(=O)NCc4ccccc4F)cc3)nc3ccncc32)c1 | 80%
COc1ccc(C2=NN(C(C)=O)C(c3cn(-c4ccccc4)nc3-c3cccs3)C2)cc1 (centres undefined) | 127%

SMILES | survival
Cc1ccccc1NC(=O)c1c(NC(=O)C(C)Oc2cccc(Cl)c2)sc2c1CCCC2 (centres undefined) | 61%
O=C(O)CCc1ccc(-c2cccs2)n1CC(=O)Nc1ccccc1C(F)(F)F | 105%
O=C(CSc1nc2c([nH]c3ccccc32)c(=O)n1-c1ccccc1)Nc1cccc(C(F)(F)F)c1 | -6% (active)
Cc1ccc(NC(=O)c2cc(S(=O)(=O)NC3CCCCC3)ccc2F)cc1Cl | -6% (active)
CCCc1ccc(OC(C)C(=O)Nc2sc3c(c2C(=O)OC)CCCCC3)cc1 (centres undefined) | -2% (active)
COc1ccc(OC)c(NC(=O)CSc2ccnc(=O)[nH]2)c1 | 80%
CSc1nc(Nc2ccc(C)cc2C)cc(-c2ccccc2)n1 | 50%
CCOC(=O)c1sc(NC(=O)c2cc3nc(-c4ccccc4)cc(C(F)(F)F)n3n2)c(C(=O)OCC)c1C | 63%
CCC(C)n1c(=O)c2sccc2n2c(CCCC(=O)Nc3ccc(F)cc3)nnc12 (centres undefined) | 97%
CCc1ccc(CNC(=O)c2cc3c(=O)n(Cc4cccs4)ccc3nc2C)cc1 | 0% (active)
CN(C)S(=O)(=O)c1ccc2c(c1)N(CC(=O)Nc1ccc(OC(F)(F)F)cc1)C(=O)CS2 | 71%
O=C(c1cccn1-c1nnc(N2CCCCC2)s1)N1CCN(c2ccccc2)CC1 | -3% (active)
Cc1ccc(C)c(NC(=O)Cn2cnc3nc4c(cc3c2=O)CCCC4)c1 | 72%
Cc1ccccc1Nc1sc(C(=O)c2ccccc2)c(N)c1C(=O)NCc1ccc(Cl)cc1 | 73%
COc1ccccc1NC(=O)CSc1ncc2c(n1)-c1cc(Cl)ccc1N(C)S2(=O)=O | 73%
O=C(Cn1ncc2c([nH]c3ccccc32)c1=O)NCc1cccc(Cl)c1 | -3% (active)
Cc1ccc(CCNC(=O)c2ccc(CSCc3ccccc3Cl)o2)cc1 | 72%
CCc1ccccc1NC(=O)CN1C(=O)C2CCCN2c2ccc(S(=O)(=O)N(CC)CC)cc21 (centres undefined) | 81%
CC1CCc2c(sc(NC(=O)CCCOc3ccc(C(C)(C)C)cc3)c2C(N)=O)C1 (centres undefined) | 79%
Cc1cc(OC(C)C(=O)Nc2sc3c(c2C(N)=O)CCCC3)ccc1Cl (centres undefined) | 82%
CCOC(=O)c1c(NC(=O)COc2cccc(C)c2C)sc(C(C)=O)c1C | 130%
Cc1ccc(NC(=O)CSc2nc3ccccc3nc2N2CCOCC2)cc1 | 59%
